Results filed as inconclusive are left out. Active and inactive are the calls of the source. Calls come from the whole dose curve; as a rule, active = well fitted cell-killing curve with a large enough effect; inconclusive = small, poorly fitted or top-dose-only effect, or effect the other way; inactive = no such curve, though single readings can be large or run the other way.
These compounds were tested on C33A (assay: Confirmatory qHTS for gynecologic anti-cancer compounds from libraries of approved drugs and bioactive compounds). Conditions: gynecologic cancer cell panel viability, ATPlite luminescence, 48 h; series mostly up to 57.6 µM; activity change, negative = viability loss: at the top concentration.
Procedure, shortened: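 ATP-based luminescent viability (ATPlite) after 48 h drug treatment at 37 °C, 5% CO2, across 57.5 uM–0.977 nM in 1:3 steps. Cells seeded at 1,000 per well 16 h beforehand; IC50 values computed, HEK 293T as selectivity control.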
% is set by controls: 0 for no effect and ±100 for the full control effect; potency is the fitted concentration of half-maximal effect.
Note: nearly all actives have a fitted effect of over 55% in size.

| Structure (SMILES) | Potency | activity change, negative = viability loss |
| --- | --- | --- |
| CCCCc1oc2ccccc2c1C(=O)c1cc(I)c(OCCN(CC)CC)c(I)c1 | 70.8 µM (active) |  |
| O=c1cc(CN2CCOCC2)occ1OCCCCCSc1ccnc2cc(C(F)(F)F)ccc12 |  | -17.5% (inactive) |
| Cn1c(=O)c(F)c(Nc2ccc(I)cc2F)c2c(=O)n(CC(O)CO)cnc21 (stereo not given) |  | -20.6% (inactive) |
| CC(C)Oc1ccc(C(=O)NC(CNC(=O)CN(C)C)Cc2ccc(-c3cn4cccc(C(C)O)c4n3)cc2)cc1Cl (stereo not given) |  | -17.7% (inactive) |
| COc1c(C)c2c(c(O)c1C/C=C(\C)CCC(=O)O)C(=O)OC2 |  | -23.6% (inactive) |
